# A selection: hits, their analogues and other compounds. The true share with any hit is near 1.6%.
# dFosB act: enhances mouse delta FosB homodimer DNA binding; P13346; purified delta FosB, TAMRA-CDK5 oligo fluorescence polarization; percent of positive-control signal above neutral wells; activation, % at 25 µM; actives 0.99% (n = 340,000); AID 493131;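 active = mean activation above about 17%, with every replicate also reaching it, limit read from the data, passing the limit was not always enough; inconclusive = only one of the two conditions met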
# A1 inh: inhibitors of the anti-apoptotic protein A1, read as caspase activation; actives 0.066% (n = 330,000); MEF A1-2A-BIM cells, Caspase-Glo 3/7 luminescence, 3 h; percent of clofoctol response, vehicle zero; caspase activation, % (test concentration not listed);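 active = over half of replicate activation scores above 10%, or exactly half above 10 with the replicate mean above 10; inconclusive = replicate mean below 10 yet half the replicates above 10; inactive = over half of replicates below 10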
# DYRK1A inh: blocks rat Dyrk1A kinase activity | actives 0.43% (n = 310,000) | AID 504441 | Q63470 | ADP-Glo luminescence, NFATc1 peptide | inhibition, % at 12.5 µM; in the data active = inhibition above about 50%;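 note: plate controls were vehicle with enzyme for no effect and no enzyme for full effect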
# B2AR ag: activates human beta-2 adrenergic receptor causing internalization; AID 504454; actives 0.43% (n = 340,000); response, % (concentration not given with the values); Am2.2-beta2AR cells, FAP receptor internalization, flow cytometry;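 active = response above a set limit, near 3 SD of response in nonfluorescent compounds, cut at about 42% in these data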
# Target sequence (P07550 whole entry, looked up): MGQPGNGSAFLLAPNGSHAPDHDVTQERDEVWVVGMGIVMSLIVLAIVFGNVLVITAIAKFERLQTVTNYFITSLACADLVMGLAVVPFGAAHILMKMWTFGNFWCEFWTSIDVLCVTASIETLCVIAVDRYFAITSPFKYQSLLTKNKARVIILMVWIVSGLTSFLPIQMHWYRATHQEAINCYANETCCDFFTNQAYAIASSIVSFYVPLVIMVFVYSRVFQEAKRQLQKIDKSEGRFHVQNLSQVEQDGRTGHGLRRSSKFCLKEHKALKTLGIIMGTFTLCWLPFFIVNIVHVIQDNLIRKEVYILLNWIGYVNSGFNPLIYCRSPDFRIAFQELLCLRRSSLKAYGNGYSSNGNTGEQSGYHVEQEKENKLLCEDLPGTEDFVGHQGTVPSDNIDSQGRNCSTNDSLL
# The depositor's hits bear a star; ? = inconclusive; . = no result shown.
SMILES,dFosB act,A1 inh,DYRK1A inh,B2AR ag
c1csc(C2Nc3cccc4cccc(c34)N2)c1,36*,0,13,3
CCn1c(Cl)c(C=O)s/c1=N\S(=O)(=O)c1ccccc1,-4,56*,12,115*
O=S(=O)(Cc1ccccc1)N(O)c1ccccc1,1,-1,2,77*
CC1CCCCC12NC(=O)N(CC(=O)NCCc1ccc(S(N)(=O)=O)cc1)C2=O (stereo not drawn),2,0,0,-7
COC(=O)C1=C(C)NC(=S)NC1c1ccc(-c2cccc(Cl)c2)o1 (stereo not drawn),0,0,10,51*
O=C(N/N=C/c1ccccn1)c1cc(-c2cccc3ccccc23)n[nH]1,-24,0,23,5
C#CCOCCOCCOCCNc1nc(N2CCN(C(=O)CCCCCCCCCCNC(=O)Cn3cc(CCCCCN)nn3)CC2)nc(N2CCN(C(=O)CCCCCCCCCCNC(=O)Cn3cc(C[C@@H](C)O)nn3)CC2)n1,?,2,8,72*
CC(C)N(CCO)Cc1nc(C(c2ccccc2)c2ccccc2)no1,-2,-1,-13,6
Cc1cc(C)n2cc(CSc3nc4cc(Cl)ccc4o3)nc2n1,1,0,11,-14
CC(=O)Nc1ccc(C(=O)N/N=C/c2cc(Br)cc(Br)c2O)cc1,97*,0,1,13
CCOC(=O)C(=CNc1nc(-c2ccc3ccccc3c2)cs1)C(=O)OCC,-2,1,-1,6
Cc1ccc(/C=N/NC(=O)Cc2ccc(Cl)cc2)s1,-5,-1,.,1
O=C(NCc1ccccn1)c1ccc(Cl)c(S(=O)(=O)N2CCOCC2)c1,-3,-1,-1,-3
O=C(NCCCCNC(=O)c1cccnc1Cl)c1cccnc1Cl,-2,-1,0,-3
O=[N+]([O-])c1ccc(/C=N/Nc2nc(-c3ccccc3)c3cc(Br)ccc3n2)o1,23*,0,8,-37
CCN1C/C(=C/c2cccc([N+](=O)[O-])c2)C(=O)/C(=C/c2cccc([N+](=O)[O-])c2)C1,-5,3,7,87*
Cc1nc2ccccc2c(=O)n1CCN1CCOCC1,0,-1,0,1
CCN(CC)S(=O)(=O)c1cc(C(=O)Nc2cc(S(=O)(=O)N3CCOCC3)ccc2N2CCN(C)CC2)ccc1C,-26,.,-4,10
CN(C)CCCn1c2c3ccccc3ccc2c2oc(=O)c3ccccc3c21,73*,.,1,43*
Oc1cccc(Nc2nc(NCC3CCCO3)c3ccccc3n2)c1 (stereo not drawn),59*,0,39,7
O=C1ON=C(c2ccccc2)/C1=C/c1ccco1,-9,1,.,58*
N#Cc1ccccc1S(=O)(=O)N1CCN(C(=O)C2CCCCC2)CC1,3,2,5,0
CC(=O)c1c(C(C)=O)c(C)n(Cc2ccccc2)c1C,-4,0,2,-7
CCOC(=O)CS(=O)(=O)c1nc(-c2ccccc2)cc(C(F)(F)F)n1,-5,8.7*,12,109*
O=C(COC(=O)c1cc(Br)ccc1O)Nc1ccc2c(c1)OCCO2,23*,0,-3,0
SMILES,dFosB act,A1 inh,DYRK1A inh,B2AR ag
O=S(=O)(c1cccs1)N1CCCc2ccccc21,1,1,4,-6
CCCCOC(=O)c1ccc(Nc2ncnc3nc[nH]c23)cc1,2,-4,0,-1
Cc1ccc(S(=O)(=O)N(C)C)cc1NC(=S)N(C)C1CCN(C)CC1,-7,0,-3,-3
COC(=O)CN(c1ccc(OC)cc1)S(=O)(=O)c1ccc(OC)c(OC)c1,-5,0,-8,-1
C#CCOCCOCCOCCNc1nc(N2CCN(C(=O)CCCCCCCCCCNC(=O)[C@H](CCCCN)n3cc(C[C@@H](C)CC)nn3)CC2)nc(N2CCN(C(=O)CCCCCCCCCCNC(=O)[C@H](CCCN=C(N)N)n3cc(C[C@@H](C)CC)nn3)CC2)n1,-351,-1,27,42*
CCN1CCC(O)(/C=C/c2ccc(C(C)C)cc2)C(C(=O)/C=C/c2ccc(C(C)C)cc2)C1 (stereo not drawn),54*,.,.,39

# From PubChem
